# “And” between values parts separate entries of the source, which are not always exact repeats. Equal entries are not always repeated. Inconclusive results are not listed. The source made the active and inactive calls. How the source made its calls, unless noted: active means hit-call score of the fitted dose curve at least 0.9, where 1 is the maximum; inconclusive means response in the unintended direction; inactive means score below 0.9.
# Key:
# [1] = IUF_NPC1_cytotoxicity_72hr: Cytotoxicity Assessment at 72 hours in the Leibniz Research Institute for Environmental Medicine (IUF) Neural Progenitor Cell Proliferation Assay (NPC1) (AID 2284332);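 further: rising LDH signal means more cytotoxicity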
# Summary of the method: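 Spheres of primary human neural progenitors are plated one per well on day 0 in growth-factor medium and dosed at once. After three days at 37C, supernatant LDH is measured fluorimetrically via resazurin reduction.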
# [2] = CCTE_Mundy_HCI_iCellGluta_NOG_NeuriteCount: CCTE's Neurite Outgrowth Assay in iCellGluta cells for Neurite Count, Mundy Lab (AID 2284342);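 further: chemical exposure about 48 hours starting 2 hours after plating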
# [3] = system: SERPINA7 (gene 6906); assay: CCTE_GLTED_hTBG: CCTE's human Thyroxine-binding Globulin (TBG) Inhibition Assay, Great Lakes Toxicology and Ecology Division (GLTED) Lab (AID 2284343);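 further: active chemicals lower fluorescence versus DMSO baseline by displacing probe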
# Summary of the method: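 hTBG + test chem, 2 h; ANSA probe displacement; fluorescence readout ex380/em475; DMSO = neg ctrl/baseline; cell-free.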
# [4] = CCTE_Deisenroth_H295R-HTRF_384WELL_ESTRADIOL: CCTE's H295R-HTRF Assay Evaluation of Estradiol Concentration, Deisenroth Lab (AID 2284361; active means hit-call score of the fitted dose curve at least 0.9, where 1 is the maximum; inactive means score below 0.9); conditions: actives raise or lower the signal
# Summary of the method: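 H295R cells exposed 48 h to chemicals at 0.001 - 100 uM final (nine points, triplicate); estradiol in conditioned medium measured by HTRF immunoassay, fitted bidirectionally versus DMSO. Viability by CellTiter-Glo on same plates.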
# [5] = CCTE_Deisenroth_H295R-HTRF_384WELL_TESTOSTERONE: CCTE's H295R-HTRF Assay Evaluation of Testosterone Concentration, Deisenroth Lab (AID 2284373; active means hit-call score of the fitted dose curve at least 0.9, where 1 is the maximum; inactive means score below 0.9); conditions: actives raise or lower the signal
# Summary of the method: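 Secreted testosterone was quantified by HTRF immunoassay of medium from human adrenocortical H295R cells after 48 h chemical exposure at 0.001–100 uM final. Gain or loss was fitted against DMSO. ATP-based viability was read on matched wells, five experimental replicates.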
# [6] = CCTE_Deisenroth_H295R-HTRF_384WELL_CTOX: Cytotoxicity Assessment in CCTE's H295R-HTRF Assay, Deisenroth Lab (AID 2284380)
# Summary of the method: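 H295R adrenocortical carcinoma cells plated 24 h, then exposed 48 h to nine-point series 0.001–100 uM final, triplicate, n=5. ATP measured by CellTiter-Glo 2.0 luminescence on same plates after medium collection; loss versus DMSO.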
# [7] = VALA_TUBIPS_Antagonist_CellCount: Viability Assessment in the VALA Sciences human iPS-derived Endothelial Tubule Formation (TUBIPS) Antagonism Assay (AID 2284335)
# Method: VALA_TUBIPS_Agonist is a cell-based, multiplexed assay that uses human iPS-derived endothelial cells (iPSC). Measurements were taken 72 hours after chemical dosing in a 96-well plate.VALA_TUBIPS_Antagonist_CellCount is the one of two assay components measured from the VALA_TUBIPS_Antagonist assay. It is designed to make measurements of viability, a form of viability reporter, as detected with fluorescence intensity signals by HCS Fluorescent Imaging technology. Data from the assay component VALA_TUBIPS_Antagonist_CellCount was analyzed at the endpoint, VALA_TUBIPS_Antagonist_CellCount, in the positive analysis fitting direction relative to DMSO as the negative control and baseline of activity. Using a type of viability reporter, loss-of-signal activity can be used to understand viability. To generalize the intended target to other relatable targets, this assay endpoint is annotated to the cell cycle intended target family, where the subfamily is cell count.
# This HUVEC-HDF assay was designed to detect chemical suppression of tubulogenesis, i.e. antagonism. To measure tubulogenesis antagonism, HUVEC cells were co-cultured with HDF cells at a 1:3 ratio for 3-days in 10 ng/ml VEGF (i.e., favorable conditions with growth factors), then changed to assay medium containing 10 ng/ml VEGF and ToxCast compounds for an additional 3-day period. […]
# [8] = VALA_MIGHUV1_ScratchOnly_WoundArea: VALA Sciences human Umbilical Vein Endothelial Cell Migration (MIGHUV) Assay, Area of Scratch Wound Inhibited Recovery (AID 2284336)
# Summary of the method: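 HUVEC monolayers (9000 cells/well) were scratched after 24 h, dosed within 30 min (six concentrations, triplicate, 0.1% DMSO), allowed 24 h recovery, then fixed. Hoechst-stained nuclei in the wound imaged; cytochalasin D as reference.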
# [9] = VALA_TUBHUV_Agonist_TubuleLength: VALA Sciences human Umbilical Vein Endothelial Tubule Formation (TUBHUV) Agonism Assay (AID 2284337)
# Summary of the method: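 HUVEC co-cultured with fibroblasts (1:3) 3 days in 10 ng/ml VEGF, then 3 days with compound plus VEGF; 0.1 % DMSO neutral control. Fixed, nuclear and CD31 stained; tubule length by fluorescence imaging.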
# [10] = VALA_TUBIPS_Agonist_CellCount: Viability Assessment in the VALA Sciences human iPS-derived Endothelial Tubule Formation (TUBIPS) Agonism Assay (AID 2284338)
# [11] = system: TTR (gene 7276); assay: CCTE_GLTED_hTTR_0.125uM: CCTE's human Transthyretin (hTTR) Inhibition Assay, with 0.125uM TTR, Great Lakes Toxicology and Ecology Division (GLTED) Lab (AID 2284431; active means hit-call score of the fitted dose curve at least 0.9, where 1 is the maximum; inactive means score below 0.9;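 further: hits lower the fluorescence signal relative to DMSO baseline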)
# Summary of the method: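 TTR at 0.125uM incubated 2 h with test chemical; displacement of bound ANSA read by fluorescence (ex 380, em 475). Activity is signal loss versus DMSO baseline.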
smiles,measurement,setting,value
CON=C(C(=O)OC)c1ccccc1CON=C(C)c1cccc(C(F)(F)F)c1,outcome,[1],inactive
same,AC50,[2],24.6 µM (active)
C[Si](Cn1cncn1)(c1ccc(F)cc1)c1ccc(F)cc1,AC50,[3],4.09 µM (active)
same,AC50,[4],0.968 µM (active)
same,outcome,[5],inactive
same,outcome,[6],inactive
Cc1ccn2nc(S(=O)(=O)Nc3c(F)cccc3F)nc2n1,outcome,[3],inactive
CCCCOC(=O)c1ccccc1C(=O)O,AC50,[4],54.9 µM (active)
same,outcome,[5],inactive
same,outcome,[6],inactive
C=C(C)[C@H]1Cc2c(ccc3c2O[C@@H]2COc4cc(OC)c(OC)cc4[C@@H]2C3=O)O1,outcome,[1],inactive
same,AC50,[2],0.907 µM (active)
CC(C)N(C(=O)SCC(Cl)=C(Cl)Cl)C(C)C,AC50,[2],23.2 µM (active)
CCOC(=O)CC(SP(=O)(OC)OC)C(=O)OCC (stereo not given),outcome,[1],inactive
CN(C)[C@@H]1C(=O)C(C(N)=O)=C(O)[C@@]2(O)C(=O)C3=C(O)c4c(O)cccc4[C@@](C)(O)[C@H]3[C@H](O)[C@@H]12,outcome,[1],inactive
same,outcome,[7],inactive
same,AC50,[8],90.1 µM (active)
same,AC50,[9],7.49 µM (active)
same,AC50,[10],9.92 µM (active)
same,AC50,[2],19.9 µM (active)
CCCCN(CC)c1c([N+](=O)[O-])cc(C(F)(F)F)cc1[N+](=O)[O-],AC50,[3],2.78 µM (active)
CN1COCN(Cc2cnc(Cl)s2)C1=N[N+](=O)[O-],outcome,[1],inactive
same,outcome,[2],inactive
CCOP(=O)(NC(C)C)Oc1ccc(SC)c(C)c1 (stereo not given),outcome,[1],inactive
same,outcome,[2],inactive
same,AC50,[3],14.6 µM (active)
S=C1NCCN1,outcome,[1],inactive
same,outcome,[8],inactive
same,outcome,[9],inactive
same,outcome,[10],inactive
same,outcome,[2],inactive
CCOP(=O)(OCC)Oc1cc(C)nc(C(C)C)n1,outcome,[1],inactive
same,outcome,[2],inactive
CC[C@H](C)[C@H]1O[C@]2(C=C[C@@H]1C)C[C@@H]1C[C@@H](C/C=C(\C)[C@@H](O[C@H]3C[C@H](OC)[C@@H](O[C@H]4C[C@H](OC)[C@@H](NC)[C@H](C)O4)[C@H](C)O3)[C@@H](C)/C=C/C=C3\CO[C@@H]4[C@H](O)C(C)=C[C@@H](C(=O)O1)[C@]34O)O2,AC50,[1],18.5 µM (active) and 3.79 µM (active)
same,AC50,[2],0.824 µM (active)
CC(C1CC1)C(O)(Cn1cncn1)c1ccc(Cl)cc1 (stereo not given),outcome,[4],inactive
same,outcome,[5],inactive
same,outcome,[6],inactive
CCC(CC)Nc1c([N+](=O)[O-])cc(C)c(C)c1[N+](=O)[O-],AC50,[3],1.64 µM (active)
same,AC50,[11],0.448 µM (active)
CSC1=N[C@@](C)(c2ccccc2)C(=O)N1Nc1ccccc1,outcome,[1],inactive
same,outcome,[2],inactive
CCOP(=S)(OCC)Oc1ccc([N+](=O)[O-])cc1,outcome,[2],inactive
same,AC50,[3],11.6 µM (active)
CCOP(=S)(Oc1cnc(C(C)(C)C)nc1)OC(C)C (stereo not given),outcome,[1],inactive
same,AC50,[2],23.9 µM (active)
same,AC50,[3],16.7 µM (active)
CC1=NNC(=O)N(/N=C/c2cccnc2)C1,outcome,[1],inactive
same,outcome,[7],inactive
same,outcome,[8],inactive
same,outcome,[9],inactive
same,outcome,[10],inactive
same,outcome,[2],inactive
CCCOCC(=Nc1ccc(Cl)cc1C(F)(F)F)n1ccnc1,AC50,[4],0.27 µM (active)
same,AC50,[5],0.414 µM (active)
same,outcome,[6],inactive
same,AC50,[11],3.56 µM (active)
CCCSP(=O)(OCC)SCCC,outcome,[1],inactive
same,outcome,[2],inactive
CCOP(=S)(OCC)OC(Cl)C(Cl)(Cl)Cl (stereo not given),outcome,[1],inactive
same,outcome,[2],inactive
same,AC50,[11],33.2 µM (active)
COc1cccc(C(=O)NN(C(=O)c2cc(C)cc(C)c2)C(C)(C)C)c1C,AC50,[11],20.6 µM (active)
CCOP(=S)(OCC)Oc1cc(C)nc(C(C)C)n1,outcome,[1],inactive
CCCCSP(=O)(SCCCC)SCCCC,AC50,[1],82.5 µM (active)
same,outcome,[2],inactive
Cc1cc(C2CC2)nc(Nc2ccccc2)n1,AC50,[11],14.8 µM (active)
CCCSP(=O)(OCC)Oc1ccc(Br)cc1Cl (stereo not given),AC50,[3],14.1 µM (active)
same,AC50,[11],3.6 µM (active)
O=C(O)c1cc(Oc2ccc(C(F)(F)F)cc2Cl)ccc1[N+](=O)[O-],AC50,[3],4.45 µM (active)
Nc1c(Cl)cc([N+](=O)[O-])cc1Cl,AC50,[11],0.176 µM (active)
O=[N+]([O-])c1cc(C(F)(F)F)c(Cl)c([N+](=O)[O-])c1Nc1ncc(C(F)(F)F)cc1Cl,AC50,[1],21.9 µM (active)
same,outcome,[8],inactive
same,outcome,[10],inactive
same,AC50,[2],0.937 µM (active)
same,AC50,[3],0.388 µM (active)
same,AC50,[11],0.0665 µM (active)
CCOP(=S)(OCC)SCCSCC,outcome,[1],inactive
same,AC50,[3],13.9 µM (active)
FC(F)C(F)(F)OCC(Cn1cncn1)c1ccc(Cl)cc1Cl (stereo not given),AC50,[3],10.1 µM (active)
CC1(C(=O)Nc2ccc(O)c(Cl)c2Cl)CCCCC1,AC50,[11],7.98 µM (active)
COP(=O)(OC)OC(Br)C(Cl)(Cl)Br (stereo not given),outcome,[1],inactive
same,AC50,[2],16.4 µM (active)
CC(=NC#N)N(C)Cc1ccc(Cl)nc1,outcome,[1],inactive
same,outcome,[2],inactive
COP(=O)(OC)C(O)C(Cl)(Cl)Cl (stereo not given),outcome,[1],inactive
C[N+]1(C)CCCCC1,outcome,[1],inactive
same,outcome,[2],inactive
COP(=O)(NC(C)=O)SC (stereo not given),outcome,[1],inactive
same,outcome,[2],inactive

# Source: PubChem BioAssay (EPA / NIEHS)
